Data reported in PMC3218832.

Key:
Experiment in all cases: protein binding microarray; high values mean tight binding
Conditions in all cases: dsDNA, one strand shown
RELARELA (p65 homodimer) = RELARELA (p65 homodimer) (Homo sapiens, UniProt Q04206 1-307)
p50p50 homodimer = p50p50 homodimer (Homo sapiens, UniProt P19838 7-356)
p52p52 homodimer = target: T1, p52p52 homodimer (Homo sapiens, UniProt Q00653 4-332)
T1 sequence: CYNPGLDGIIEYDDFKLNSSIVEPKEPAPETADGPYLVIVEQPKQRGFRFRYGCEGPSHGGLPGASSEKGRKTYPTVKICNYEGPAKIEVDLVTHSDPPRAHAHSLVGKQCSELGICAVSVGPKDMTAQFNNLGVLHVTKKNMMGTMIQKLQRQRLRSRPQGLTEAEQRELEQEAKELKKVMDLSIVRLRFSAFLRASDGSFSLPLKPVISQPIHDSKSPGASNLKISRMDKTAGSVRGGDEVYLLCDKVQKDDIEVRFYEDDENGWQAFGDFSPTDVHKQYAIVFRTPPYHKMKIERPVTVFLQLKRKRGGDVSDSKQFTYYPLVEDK

[1] = target: RELA (p65) subunit of heterodimer;p50 subunit (Homo sapiens;Homo sapiens, UniProt Q04206;P19838 1-307;7-356)
[2] = target: RELA (p65) subunit of heterodimer;p52 subunit (Homo sapiens;Homo sapiens, UniProt Q04206;Q00653 1-307;4-332)
RELB subunit;p50 subunit = RELB subunit;p50 subunit (Homo sapiens;Homo sapiens, UniProt Q01201;P19838 120-401;7-356)
RELB subunit;p52 subunit = target: T2, RELB subunit;p52 subunit (Homo sapiens;Homo sapiens, UniProt Q01201;Q00653 120-401;4-332)
T2 sequence 1: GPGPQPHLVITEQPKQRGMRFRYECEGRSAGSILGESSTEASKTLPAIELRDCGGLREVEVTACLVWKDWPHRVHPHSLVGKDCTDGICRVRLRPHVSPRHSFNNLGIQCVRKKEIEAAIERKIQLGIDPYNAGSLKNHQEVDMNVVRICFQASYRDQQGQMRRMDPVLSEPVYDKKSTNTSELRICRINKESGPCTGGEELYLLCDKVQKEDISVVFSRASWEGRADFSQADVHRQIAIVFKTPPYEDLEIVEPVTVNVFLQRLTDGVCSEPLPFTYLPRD
T2 sequence 2: T1 sequence

[3] = target: C-Rel subunit;p50 subunit (Homo sapiens;Homo sapiens, UniProt Q04864;P19838 1-285;7-356)
[4] = target: T3, C-Rel subunit;p52 subunit (Homo sapiens;Homo sapiens, UniProt Q04864;Q00653 1-285;4-332)
T3 sequence 1: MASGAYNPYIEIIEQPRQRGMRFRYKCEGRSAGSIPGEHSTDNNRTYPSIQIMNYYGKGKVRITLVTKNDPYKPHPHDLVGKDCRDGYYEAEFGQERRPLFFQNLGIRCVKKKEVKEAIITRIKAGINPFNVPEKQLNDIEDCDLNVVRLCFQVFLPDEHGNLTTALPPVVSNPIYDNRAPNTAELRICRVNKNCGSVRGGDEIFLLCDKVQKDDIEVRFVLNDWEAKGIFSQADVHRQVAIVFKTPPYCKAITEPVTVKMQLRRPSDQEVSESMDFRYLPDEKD
T3 sequence 2: T1 sequence

Sequence of RELARELA (p65 homodimer) (Q04206 1-307): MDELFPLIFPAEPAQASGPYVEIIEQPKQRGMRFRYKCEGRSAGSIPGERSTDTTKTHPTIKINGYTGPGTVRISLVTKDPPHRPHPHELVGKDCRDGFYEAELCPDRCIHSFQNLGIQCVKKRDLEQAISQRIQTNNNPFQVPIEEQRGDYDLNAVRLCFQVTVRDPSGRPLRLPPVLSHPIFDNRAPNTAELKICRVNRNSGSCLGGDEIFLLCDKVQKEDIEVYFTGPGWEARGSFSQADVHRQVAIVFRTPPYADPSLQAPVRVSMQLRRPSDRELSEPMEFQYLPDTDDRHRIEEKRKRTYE
Sequence of RELA (p65) subunit of heterodimer;p50 subunit (Q04206 1-307, chain 1 of 2): as the sequence (Q04206 1-307) above
Sequence of RELA (p65) subunit of heterodimer;p50 subunit (P19838 7-356, chain 2 of 2): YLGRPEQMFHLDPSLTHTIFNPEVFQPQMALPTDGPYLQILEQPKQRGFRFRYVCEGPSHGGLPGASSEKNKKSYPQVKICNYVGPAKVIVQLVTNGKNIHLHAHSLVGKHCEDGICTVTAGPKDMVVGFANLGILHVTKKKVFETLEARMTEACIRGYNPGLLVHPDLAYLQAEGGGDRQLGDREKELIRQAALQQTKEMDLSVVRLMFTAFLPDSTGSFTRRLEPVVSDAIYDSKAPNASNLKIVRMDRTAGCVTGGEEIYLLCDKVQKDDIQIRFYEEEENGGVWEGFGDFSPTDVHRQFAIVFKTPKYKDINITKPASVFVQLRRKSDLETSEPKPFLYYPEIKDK
Sequence of p50p50 homodimer (P19838 7-356): as the sequence (P19838 7-356, chain 2 of 2) above

Sequence | binding signal (RELARELA (p65 homodimer)) | binding signal (p50p50 homodimer) | binding signal (p52p52 homodimer) | binding signal [1] | binding signal [2] | binding signal (RELB subunit;p50 subunit) | binding signal (RELB subunit;p52 subunit) | binding signal [3] | binding signal [4]
CGGATAATCCT | 0.536 z-score | -1.31 z-score | -0.659 z-score | -1.04 z-score | -0.831 z-score | -1.02 z-score | -1.08 z-score | -0.945 z-score | -0.765 z-score
AAGAGGCTCCC | -0.428 z-score | -1.01 z-score | -0.505 z-score | -0.958 z-score | -0.845 z-score | -0.665 z-score | -0.714 z-score | -1.12 z-score | -0.72 z-score
GGGTGTGTCCC | 0.547 z-score | 0.331 z-score | 1.38 z-score | 0.647 z-score | 1.02 z-score | 0.42 z-score | 0.593 z-score | 0.648 z-score | 0.813 z-score
CAAATCTCCCT | 0.0987 z-score | 1.24 z-score | 0.832 z-score | 1.06 z-score | 1.05 z-score | 1.35 z-score | 1.4 z-score | 0.664 z-score | 1.06 z-score
GGAAGACTCCT | -0.12 z-score | -1.87 z-score | -0.778 z-score | -0.958 z-score | -1.02 z-score | -1.23 z-score | -0.943 z-score | -1.17 z-score | -0.891 z-score
AGGAATGCCCT | 1.19 z-score | -0.455 z-score | -0.376 z-score | -0.147 z-score | -0.196 z-score | -0.674 z-score | -0.494 z-score | -0.208 z-score | 0.0938 z-score
AAAATGATCCC | -0.603 z-score | -0.272 z-score | -0.265 z-score | -0.543 z-score | -0.453 z-score | -0.443 z-score | -0.704 z-score | -0.71 z-score | -0.512 z-score
GGGGTGTTCCT | 1.06 z-score | 0.337 z-score | 0.617 z-score | 0.455 z-score | 0.487 z-score | 0.00295 z-score | 0.472 z-score | 0.537 z-score | 0.791 z-score
CAATGACTCCT | -0.344 z-score | -1.02 z-score | -0.692 z-score | -1.08 z-score | -1.05 z-score | -1.12 z-score | -0.995 z-score | -1.33 z-score | -1.13 z-score
CGAAACCCCCT | 0.503 z-score | 1.69 z-score | 2 z-score | 2.24 z-score | 2.14 z-score | 2.22 z-score | 2.21 z-score | 1.52 z-score | 2.21 z-score
CGGTGTCTCCC | -0.108 z-score | -0.00286 z-score | 0.283 z-score | 0.0635 z-score | 0.211 z-score | -0.121 z-score | 0.143 z-score | -0.0512 z-score | 0.354 z-score
GGATAGGTCCC | -0.076 z-score | -0.336 z-score | 0.0228 z-score | -0.276 z-score | -0.141 z-score | -0.137 z-score | -0.101 z-score | -0.467 z-score | -0.334 z-score
AAAAAGGTCCC | 0.243 z-score | 0.679 z-score | 0.569 z-score | 0.331 z-score | 0.184 z-score | 0.63 z-score | 0.428 z-score | 0.216 z-score | 0.157 z-score
AGGTATACCCT | -0.0429 z-score | -0.139 z-score | -0.102 z-score | -0.262 z-score | -0.241 z-score | -0.242 z-score | -0.17 z-score | -0.467 z-score | -0.258 z-score
GAATGGCCCCT | -0.247 z-score | 0.432 z-score | 0 z-score | 0.128 z-score | 0.262 z-score | 0.27 z-score | 0.242 z-score | -0.321 z-score | -0.168 z-score
GGAGTCACCCT | -0.674 z-score | -0.676 z-score | -0.345 z-score | -0.224 z-score | -0.5 z-score | -0.378 z-score | -0.661 z-score | -0.396 z-score | -0.585 z-score

Sequence | binding signal (RELARELA (p65 homodimer)) | binding signal (p50p50 homodimer) | binding signal (p52p52 homodimer) | binding signal [1] | binding signal [2] | binding signal (RELB subunit;p50 subunit) | binding signal (RELB subunit;p52 subunit) | binding signal [3] | binding signal [4]
GAGTTATCCCT | -0.151 z-score | 0.156 z-score | 0.345 z-score | -0.075 z-score | 0.135 z-score | 0.201 z-score | 0.304 z-score | -0.0693 z-score | -0.00956 z-score
AAAGTCCCCCT | 0.889 z-score | 1.59 z-score | 1.86 z-score | 2.31 z-score | 1.72 z-score | 2.26 z-score | 2.4 z-score | 1.7 z-score | 1.82 z-score
CGGGTTATCCC | 1.55 z-score | 0.247 z-score | 1.5 z-score | 0.634 z-score | 0.988 z-score | 0.155 z-score | 0.698 z-score | 0.306 z-score | 0.791 z-score
GGGGGTGCCCC | 1.45 z-score | 0.814 z-score | 3.15 z-score | 2.21 z-score | 2.88 z-score | 2.52 z-score | 2.27 z-score | 1.67 z-score | 2.5 z-score
GAAGAGTTCCC | 0.742 z-score | 0.281 z-score | -0.0634 z-score | 0.27 z-score | 0.0483 z-score | 0.132 z-score | -0.0744 z-score | 0.46 z-score | 0.057 z-score
CGGTTCATCCT | -0.997 z-score | -1.12 z-score | -0.513 z-score | -0.88 z-score | -0.9 z-score | -0.96 z-score | -0.765 z-score | -1.41 z-score | -1.01 z-score
AAGATTTCCCC | 2.26 z-score | 1.48 z-score | 2.39 z-score | 2.11 z-score | 2 z-score | 2.3 z-score | 2.17 z-score | 1.73 z-score | 2.03 z-score
CAGTACCCCCC | -0.045 z-score | 1.15 z-score | 0.733 z-score | 0.954 z-score | 0.96 z-score | 0.927 z-score | 1.16 z-score | 0.886 z-score | 0.823 z-score
AGGAGGATCCT | -0.49 z-score | -1.69 z-score | -0.694 z-score | -0.999 z-score | -1.04 z-score | -0.926 z-score | -0.821 z-score | -1.4 z-score | -0.915 z-score
AAAAGCGTCCC | 0.0306 z-score | 0.282 z-score | 0.41 z-score | 0.21 z-score | 0.286 z-score | 0.48 z-score | 0.821 z-score | 0.207 z-score | 0.0784 z-score
AGGATAATCCC | 1.11 z-score | -0.039 z-score | 0.47 z-score | 0.562 z-score | 0.416 z-score | -0.113 z-score | 0.0769 z-score | 0.307 z-score | 0.396 z-score
CAATTCGTCCC | 0.717 z-score | 0.108 z-score | 0.533 z-score | -0.0179 z-score | 0.123 z-score | 0.362 z-score | 0.547 z-score | 0.479 z-score | 0.00577 z-score
CAAGACCTCCC | -0.906 z-score | -1.11 z-score | -0.577 z-score | -0.688 z-score | -0.796 z-score | -0.585 z-score | -0.626 z-score | -0.818 z-score | -0.713 z-score
GGATATGCCCT | 0.304 z-score | -1.18 z-score | -0.574 z-score | -0.276 z-score | -0.49 z-score | -0.93 z-score | -0.689 z-score | -0.384 z-score | -0.294 z-score
CGGAACGTCCC | 1.16 z-score | 0.116 z-score | 0.505 z-score | 0.933 z-score | 0.956 z-score | 0.184 z-score | 0.327 z-score | 0.44 z-score | 0.748 z-score
